Source: PubChem BioAssay (National Center for Advancing Translational Sciences (NCATS))
ERK EGF inh: qHTS Assay for Inhibitors of the ERK Signaling Pathway using a Homogeneous Screening Assay; Stimulation with EGF | HEK293-V1b, EGF-stimulated phospho-ERK AlphaScreen | Potency, µM (highest dose often 11.5 µM), for inactives: at the highest dose activity change, negative = inhibition, usual class: inhibitors | actives 0.41% (n = 130,000); active = well fitted inhibition curve with a large enough effect;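 note: plate controls were stimulated vehicle wells for no effect and unstimulated vehicle basal for full effect; nearly all actives have a fitted effect of over 55% in size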
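In this qHTS, HEK293 cells with stable type-1 vasopressin (V1b) receptor were exposed to compound at 37C for 30 min, stimulated 5 min with EGF at 25 nM, lysed, and probed for phospho-ERK by AlphaScreen.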
Numbers without * were called inactive; ! = not confirmed by another sample; [ ] = another dose, or the depositor's remark. Shown is part of a subset that was picked to be rich in hits. Potency is the fitted concentration of half-maximal effect.

SMILES	ERK EGF inh
Cc1ccc(/C=C2\SC(=S)N(CCCC(=O)NNC(=O)c3ccccc3O)C2=O)cc1	3%[57.5 µM]
COc1ccc(-c2cn[nH]c2-c2ccc(OCc3ccccc3)cc2O)cc1	22µM*
O=C1CSC(c2ccccc2[N+](=O)[O-])N1c1ccccc1 (stereo unspecified)	1%
CN(Cc1ccccn1)Cc1nc(COc2ccccc2)no1	4%
CC1(C)CC=C(O[Si](C)(c2ccccc2)c2ccccc2)CC1	-6%
O=C(O)c1ccc2c3c1cccc3c(=O)n1c3ccccc3nc21	-8%
CCCCCCCCCCCCCCCCCCOC[C@@H](O)COP(=O)([O-])OCC[N+](C)(C)C	-8%
O=[N+]([O-])c1ccccc1/C=C/C=N/n1c(-c2ccccc2)n[nH]c1=S	-12%
CC12CCC(=O)N1C(C(=O)OCC(=O)Nc1ccc(Cl)c(Cl)c1)CS2 (stereo unspecified)	-2%
CC1=NN(c2ccccc2)C(=O)C1=C(C)C	-4%
COc1ccc(C(=O)/C=C/c2ccccc2)cc1	2%
COc1ccccc1Nc1nc(NCc2ccco2)nc(N)c1[N+](=O)[O-]	12%[57.5 µM]
COc1ccccc1N1CCN(/N=C/c2cccc(OC)c2OC)CC1	-9%
Cc1[nH]n(-c2ccc(Cl)cc2)c(=O)c1C(=O)c1ccccc1	-8%
COc1cc(/C=N/O)ccc1OCc1ccc(Cl)cc1	-11%
CNC(=O)C(=O)Nc1c(O)c2ccccc2[nH]c1=O	1%[57.5 µM]
O=C(NO)c1ccccc1C(F)(F)F	5%
CCOC(=O)NCCOC(=O)Nc1ccc(Cl)cc1	2%
CC(C)(C)c1ccc(/C=C/C(=O)c2ccc(NC3=NCCCS3)cc2)cc1	27%
N#Cc1cccc(NC(=O)N2CCC3(CC2)CCN(C(=O)c2cnccn2)CC3)c1	-12%
COc1ccc(-n2ncc3c(N4CCC(C(N)=O)CC4)ncnc32)cc1	6%[57.5 µM]
CCS(=O)(=O)N1Cc2ccccc2CC1C(=O)Nc1nnc(SCc2ccc(C#N)cc2)s1 (stereo unspecified)	6%
c1cncc(-c2ccc3ncnc(N4CCNCC4)c3c2)c1	25%
CCOC(=O)C(C)Oc1ccc(NC(=O)C(Cl)(Cl)Cl)cc1 (stereo unspecified)	5%[57.5 µM]
CCc1ccccc1NC(=S)N1CCC(NC(=O)c2ccc(OC)cc2)CC1	-12%
SMILES	ERK EGF inh
CCN1/C(=C/c2cc[n+](CCCS(=O)(=O)[O-])c3ccccc23)Sc2ccccc21	-5%
CC(=O)C1C(c2ccc([N+](=O)[O-])cc2)C2C(C)=NN=C2CC1(C)O (stereo unspecified)	-10%[57.5 µM]
CC(=O)Nc1cc(C)c(S(C)(=O)=O)c(C)c1	4%
c1ccc(-c2ccc(N3CC4(CCNCC4)C3)cc2)cc1	20µM*
COc1ccc(C(=O)Nc2nc(-c3cccs3)c(NC(C)=O)s2)cc1	1%
O=C(CCSCc1ccccc1Cl)NCc1cccs1	13%
Clc1ccccc1-c1ncc2ccccn12	-1%
CN(C)CC[C@@H](c1ccccc1)c1ccccn1	2%[25.7 µM]
CCc1ccc2oc(C(=O)NCc3ccncc3)c(C)c2c1	2%
COC(=O)Cc1ccc(NC(=S)NCCSc2ccc(Cl)cc2)cc1	28µM*
C=CCn1c(SCC(=O)NC2CCS(=O)(=O)C2)nnc1-c1ccncc1 (stereo unspecified)	-2%
O=[N+]([O-])c1cc(/C=N/N2CCN(c3ccccc3)CC2)ccc1Cl	6%
Cc1ccc(C2=NOC(=O)/C2=C\C=C\c2ccccc2)cc1	32µM*
CC(C)(C)NC(=O)CN1C(=O)/C(=C/c2ccccc2)SC1=S	8%
O=C(/C=C/c1cccnc1)/C=C/c1cccnc1	10µM*
COC(=O)c1nnn(CC(=O)NC(=O)Nc2ccccc2)c1C(=O)OC	-2%
O=S(=O)(c1ccc(NC(=S)N/N=C/c2ccc(O)c(O)c2)cc1)N1CCOCC1	-5%[57.5 µM]
O=C(O)c1ccc(Nc2ncnc3scc(-c4ccccc4)c23)cc1	-10%
CC(C)Oc1cccc(C(=O)C2CCCN(Cc3ccc(Oc4ncccn4)cc3)C2)c1 (stereo unspecified)	4%
COCCCNc1oc(-c2cccs2)nc1S(=O)(=O)c1ccc(C)cc1	-7%
O=C(O)c1ccc(NC2=C(Cl)C(=O)c3ccccc3C2=O)cc1	10µM*
O=C(O)c1cccc2c(-c3ccccc3)c(-c3ccccc3)[nH]c12	8%[57.5 µM]
Cn1c(=O)cc2c3c(c(N4CCCCC4)ccc31)C(=O)c1ccccc1-2	22µM*
Cc1c(C(=O)O)sc2nc(SCC(=O)Nc3ccc(S(=O)(=O)NC(C)(C)C)cc3)[nH]c(=O)c12	-4%
CCN(CC)c1ccc(N=Nc2ncn[nH]2)cc1	7%
SMILES	ERK EGF inh
CN(C)C(=O)Cn1c(SCC(=O)NC2CCCCC2)nc2ccccc21	0%
O=C(Nc1cccc(Cl)c1)c1cccc(Oc2ccc([N+](=O)[O-])cc2Cl)c1	-4%
COc1cc(C(=O)NC(=S)NNC(=O)c2ccc3c(c2)OCO3)cc(OC)c1OC	1%[57.5 µM]
COc1ccc2c(c1)c(C(=O)CN1CCN(Cc3ccccc3)CC1)c(C)n2C	-5%[57.5 µM]
CN(C)c1ccc(C(=O)Nc2nc3c(s2)CCCC3)cc1	22µM*
CC(C)[C@H](NC(N)=O)C(=O)NCCc1ccc(Cl)cc1	1%
Cc1ccc2nc(C)c(C(=O)N/N=C/c3cccc([N+](=O)[O-])c3)cc2c1	1%
C=CCC1NCCc2c(Br)cccc21 (stereo unspecified)	3%
CC(=O)n1cc(N(C(=O)CCl)c2ccccc2)c2ccccc21	1%[57.5 µM]
N#CC(C#N)=C1C=CC=CN1/C(=C\c1ccco1)C(=O)c1ccccc1	14µM*
COc1ccc(-c2nc3cnc(N4CCNCC4)nc3n(Cc3ccc(F)cc3)c2=O)cc1	-8%
O=C(Cn1ncc2ccccc21)N1CCN(c2cccc(C(F)(F)F)c2)CC1	7%
COc1ccc(-c2cc(C(F)F)n3ncc(C(=O)Nc4c(C)n(C)n(-c5ccccc5)c4=O)c3n2)cc1	6%
O=C(NCc1ccccn1)c1cc(-c2ccc(Cl)cc2)nc2ccccc12	-2%
O=Nc1c(-c2c(O)[nH]c3cc(Br)ccc23)[nH]c2ccccc12	28µM*
C/C=C(/C)C(=O)OC1C(OC(C)=O)[C@@]2(CO)C(O)C[C@@]3(C)C(=CCC4[C@@]5(C)CCC(OC6OC(C(=O)O)[C@@H](O[C@@H]7OC(CO)C(O)C(O)C7O)C(O)[C@H]6O[C@@H]6OC(CO)C(O)C(O)C6O)[C@](C)(CO)C5CC[C@@]43C)C2CC1(C)C (stereo partly specified)	7%
O=C(CSc1nccn1-c1ccccc1)NO	7%
CCOc1ccc(C(=O)NCC(=O)OCC(=O)Nc2cccc(S(=O)(=O)N3CCCC3)c2)cc1	-7%[57.5 µM]
COc1cc(C(=O)NS(=O)(=O)c2ccccc2C)ccc1Cc1cn(C)c2ccc(NC(=O)OC3CCCC3)cc12	28µM*
CCn1c(SCc2nc3scc(-c4ccccc4)c3c(=O)[nH]2)nnc1-c1cccs1	25µM*
CCCCN1C(=O)c2ccc(C(=O)Nc3ccc(C)c(S(=O)(=O)N(C)C)c3)cc2C1=O	25µM*
CSc1c(C#N)c(N)c(C#N)c2c1COC(C)(C)C2	4%
CCOC(=O)c1c(C)[nH]c(C)c1C(=O)COC(=O)c1nc2nccc(C)n2n1	2%
N#C/C(C(N)=O)=c1/ccc2c(c1)N1C3=C(CCCC3)CC3CCCCC31N=2 (stereo unspecified)	7.9µM*
CCc1ccccc1NC(=S)NCC1CCN(c2ccc(OC)cc2)C1 (stereo unspecified)	14µM*
